From PubChem BioAssay
Sampled rows, rich in hits. Any-hit rate of the full collection: about 19%.
HT1080 IDH1KD tx: kills HT-1080 cells with IDH1 knockdown. Potency, µM (doses to about 46.1 µM), for inactives: at the top dose activity, negative = toxicity, actives largely listed as cytotoxic. HT-1080 IDH1 knockdown viability, ATP luminescence, 48 h. 2% of 360,000 active. AID 686971;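 further: potency means the concentration at half of the fitted maximal effect; 0% = DMSO wells and -100% = cell-free medium wells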
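CellTiter-Glo luminescence after 48 h compound exposure at 37 degrees C of IDH1-knockdown HT-1080 cells in 5% FBS RPMI. %Activity scaled between DMSO wells and cell-free media wells, with curves fitted and assigned curve classes.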
IL-1B inflam inh: inflammasome signaling inhibition, IL-1 beta readout | THP-1 LPS/ATP IL-1B secretion, AlphaLISA, 16 h; stronger effect = lower value | activity change, % at 57.5 µM | 4.7% of 360,000 active; in the data active means activity change below about -50%; inconclusive means mostly about -30% to -49%
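THP-1 cells pretreated 1 hr with compounds (up to 57.5 uM final), then stimulated with LPS (250 ng/mL final) plus ATP (1.25 mM final); secreted IL-1B measured by AlphaLISA after 16 hr, decreased signal indicating inhibition.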
HT1080NT lethal: kills 2HG-producing HT-1080-NT fibrosarcoma cells; AID 686970; HT-1080-NT fibrosarcoma viability, CellTiter-Glo ATP luminescence, 48 h; 1.6% of 360,000 active; Potency, µM (titrated, usually from 46.1 µM), inactives show top-dose activity, negative = less viability, usual class: cytotoxic;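 further: NT is the 2HG producing partner of a matched IDH1 knockdown line; potency means the concentration at half of the fitted maximal effect; 0% = DMSO-treated cells and -100% = media-only wells without cells; nearly all actives have a fitted effect of over 55% in size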
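Luminescent CellTiter-Glo readout after 48 hours of compound exposure at 37 degrees C defined viability of HT-1080-NT cells. Activity was normalized to DMSO wells and cell-free media wells; concentration-response curves were fitted and assigned curve classes.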
DT40 TDP1 CPT: DT40-hTDP1 cell growth loss with CPT; chicken DT40 Tdp1-/-;hTDP1 cells + 20 nM CPT, ATP luminescence, 48 h; Potency, µM (titrated, usually from 46.2 µM), inactives show at the top dose activity change, negative = growth inhibition, most hits filed as inhibitors; 12% of 420,000 active; further: potency means the concentration at half of the fitted maximal effect; nearly all actives have a fitted effect of over 55% in size
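Chicken DT40 Tdp1-/- cells complemented with human TDP1, 400 cells/well, exposed to compounds plus 20 nM camptothecin for at least 48 h at 37 C; viability read as ATP content by CellTiter-Glo luminescence.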
DT40 TDP1 no CPT: qHTS for Inhibitors of human tyrosyl-DNA phosphodiesterase 1 (TDP1): qHTS in cells in absence of CPT; DT40 Tdp1-/- hTDP1 cells, no CPT, ATP luminescence, 48 h; Potency, µM (highest dose often 46.2 µM), without a hit: top-dose activity change, negative = growth inhibition, actives largely listed as inhibitors; 15% of 420,000 active; further: potency means the concentration at half of the fitted maximal effect; nearly all actives have a fitted effect of over 55% in size
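No-CPT arm: Tdp1-/-;hTDP1 DT40 cells (400/well) plus compounds, incubated ≥48 hr at 37 °C. Readout CellTiter-Glo luminescence.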
ELG1 DNA repair: blocks ELG1-dependent DNA repair in HEK293T cells; 2.3% of 330,000 active; AID 504467; Potency, µM (doses to about 46.1 µM), without a hit: at the highest dose activity change, negative = inhibition, most hits filed as inhibitors; HEK293T ELG1-luciferase reporter, luminescence, 16 h; DNA damage induced by 5-fluorouridine; further: potency means the concentration at half of the fitted maximal effect; nearly all actives have a fitted effect of over 55% in size
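Step one: seed 2,000 cells per well. Step two: pin-transfer compound or DMSO alongside 5-fluorouridine. Step three: incubate 16 hr, 37 °C, 5% CO2. Step four: add ONE-Glo, wait 30 min, read luminescence.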
Active calls of the source: *; ? = inconclusive; · = not tested or not shown. Unless noted, the call rests on the fitted dose curve; in most records, active means well fitted curve in the direction sought with a large enough effect; inconclusive means small, poorly fitted or top-dose-only effect, or another doubt; inactive means no such curve, though single readings can be large; an effect the other way counts as inactive or inconclusive. Unless noted, on the % scale 0 is the no-effect control and ±100 the full control effect.

SMILES	HT1080 IDH1KD tx	IL-1B inflam inh	HT1080NT lethal	DT40 TDP1 CPT	DT40 TDP1 no CPT	ELG1 DNA repair
CCN1CCN(CCNC(=O)c2ccc(/C=C3/Sc4ccccc4N(Cc4cccc(Cl)c4)C3=O)cc2)CC1	?	-99*	15µM*	18µM*	18µM*	?
COc1ccc(CCn2c(C)c(C(C)=O)c(C(C)=O)c2C)cc1OC	-1%	18	1%	2%	2%	4%
Cc1cc(C)nc(NC(N)=S)n1	8%	0	8%	-2%	4%	0%
Cc1cc2nc(/N=C(\N)NC(=O)C(C)C)nc(C)c2cc1C	-15%	-93*	-25%	?	?	-21%
COc1ccc(C(C)=O)cc1Cn1cnc2c(cnn2C)c1=O	6%	-15	3%	?	?	-2%
COC(=O)CC1C(=O)NCCN1C(=O)c1oc2c(C)c(C)ccc2c1C (stereo not drawn)	0%	5	16%	-2%	?	·
Cc1nc(N2CCC3(CC2)OCCO3)c2nnn(Cc3ccccc3F)c2n1	-17%	-60*	-2%	?	?	?
O=C(c1cc2ccccc2o1)N1CCN(S(=O)(=O)c2ccccc2)CC1	-2%	-1	1%	12µM*	-21%	-25%
O=C(O)CC(Sc1n[nH]c(=S)s1)C(=O)O (stereo not drawn)	1%	0	-1%	-1%	-7%	24%
Cc1ccc(NS(=O)(=O)c2c(C)nc3sccn3c2=O)c(C)c1	5%	60	0%	-29%	-25%	-1%
COc1ccc(OC)c(NC(=O)Cn2cc(C=O)c3ccccc32)c1	-11%	46	-19%	?	?	-18%
CCc1noc(C)c1C(=O)Nc1nc(-c2cccs2)cs1	-7%	38	-14%	-27%	?	?
COc1cc2c(=O)c(C(=O)c3ccc(F)cc3)cn(Cc3cccc(F)c3)c2cc1OC	·	·	·	21µM*	16µM*	·
NC(=O)N[C@@H](CCC(=O)O)C(=O)O	·	·	·	1%	-7%	·
COc1ccc(S(=O)(=O)N(CCc2ccccc2)CC(=O)Nc2cc(C)ccc2C)cc1	·	·	·	18µM*	21µM*	·
COc1ccc(NC(=O)C2(C)CCN2Cc2ccccc2OC(F)F)cc1OC (stereo not drawn)	-19%	-6	-8%	?	12µM*	·
COCCn1c(=O)c(-c2cccs2)nc2cnc(Nc3ccccc3)nc21	·	·	·	1%	-3%	·
COc1ccc(C2CC(c3ccccc3)=NN2C(=O)COC(=O)C2(C)CC2(Cl)Cl)cc1 (stereo not drawn)	-24%	-68*	-24%	?	?	?
CC1(C(=O)Nc2ccc3c(c2)OCO3)CCN1Cc1ccccc1OC(F)F (stereo not drawn)	0%	-67*	-8%	?	?	·
Cc1cccc(CC(=O)Nc2cccc(-c3nc4cccnc4s3)c2)c1	·	·	·	-15%	?	·
CC12CCC(=O)N1C(C(=O)Nc1cc(S(=O)(=O)N3CCCCCC3)ccc1OCC(F)(F)F)CS2 (stereo not drawn)	-1%	-5	-11%	?	-22%	?
